The values below come from PubChem BioAssay (NCATS).

Inconclusive results are not listed. The source made the active and inactive calls. Calls follow the shape of the dose curve; as a rule, active = well fitted cell-killing curve with a large enough effect; inconclusive = small, poorly fitted or top-dose-only effect, or effect the other way; inactive = no such curve, though single readings can be large or run the other way.
Potency is read from the fitted curve at half-maximal effect.

A short description of this experiment: Quantitative High-Throughput drug screen in 47 multiple myeloma cell lines against the NCATS MIPE library collection: XG6_PLB cell viability assay (AID 1919865). Also: nearly all actives have a fitted effect of over 40% in size. The settings on record: XG6 myeloma viability, CellTiter-Glo ATP luminescence, 48 h; series mostly up to 45.8 µM; viability (% of control): at the top concentration. The source says:
PI: Beverly A. Mock Ph.D.
Laboratory of Cancer Biology and Genetics,
Center for Cancer Research, National Cancer Institute,
National Institute of Health, Bethesda, Maryland
Drug resistance and disease progression are common in multiple myeloma (MM) patients, underscoring the need for new therapeutic combinations. […] We hypothesized that effective combinations would reduce MYC expression and enhance p16 activity. […] These preclinical data identify potentially useful drug combinations for evaluation in drug-resistant MM and reveal potential mechanisms of combined drug sensitivity.
Described herein is the primary MIPE qHTS used to cherrypick compounds. Validated compounds were then further tested for potential synergistic activiy.
[1] Peat TJ, Gaikwad SM, Dubois W, Gyabaah-Kessie N, Zhang S, Gorjifard S, Phyo Z, Andres M, Hughitt VK, Simpson RM, Miller MA, Girvin AT, Taylor A, Williams D, D'Antonio N, Zhang Y, Rajagopalan A, Flietner E, Wilson K, Zhang X, Shinn P, Klumpp-Thomas C, McKnight C, Itkin Z, Chen L, Kazandijian D, Zhang J, Michalowski AM, Simmons JK, Keats J, Thomas CJ, Mock BA. Drug combinations identified by high-throughput screening promote cell cycle transition and upregulate Smad pathways in myeloma. Cancer Lett. 2023 Aug 1;568:216284. doi: 10.1016/j.canlet.2023.216284. Epub 2023 Jun 24. PMID: 37356470; PMCID: PMC10408729.
SEQUENCE No. (e.g., 1, 2, 3, etc.); […] (e.g., Cells, Incubation, Reagent, etc.); VALUE and DESCRIPTION.
1; Cells; 5 uL; white, solid bottom 1536-well Greiner assay plate.
2; Compounds; 23 nL; Kalypsis pin tool (Wako USA) equipped with a 1536-well pin head to transfer to the assay plates.
3; Incubation; 48 hours; 37C incubation.
4; Reagent;5uL; CellTiter Glo (Promega).
5; Detector; 425V; Luminescence; Viewlux PerkinElmer.
NOTES (numbers refer to Sequence numbers above)
1. The cell-based screening methods employed in this study were like those previously published. Briefly, the corresponding myeloma cell lines were screened in 1,536-well plates with 500 cells, 5-uL per well for inhibition of cell viability (assessed by measuring ATP levels with CellTiterGlo).
2. NCATS MIPE 4.0 library of approved and investigational drugs were added using the Kalypsis pin tool. Wells treated with DMSO only for 100% viability and media only for 0% viability were used as controls.
3. The assay plates were covered and incubated for 48 hours in a 37C, 5% CO2 incubator with controlled humidity.
4. After 48 hours, CellTilter-GloTM luminescent substrate mix (Promega) reagent was added to the assay plate and plates we incubated for 5 min at room temperature.
5. Signal was measured as median relative luminescence units on a ViewLux (PerkinElmer) multiplate reader.
[1] Heske CM, Davis MI, Baumgart JT, Wilson K, Gormally MV, Chen L, Zhang X, Ceribelli M, Duveau DY, Guha R, Ferrer M, Arnaldez FI, Ji J, Tran HL, Zhang Y, Mendoza A, Helman LJ, Thomas CJ. Matrix Screen Identifies Synergistic Combination of PARP Inhibitors and Nicotinamide Phosphoribosyltransferase (NAMPT) Inhibitors in Ewing Sarcoma. Clin Cancer Res. 2017 Dec 1;23(23):7301-7311. doi: 10.1158/1078-0432.CCR-17-1121. Epub 2017 Sep 12. PMID: 28899971; PMCID: PMC6636827.
With `CN1CCN(CCCN2c3ccccc3Sc3ccc(C(F)(F)F)cc32)CC1`, the Potency was 1.05 µM (active).

As for `CO[C@@H]1[C@H](N(C)C(=O)c2ccccc2)C[C@H]2O[C@]1(C)n1c3ccccc3c3c4c(c5c6ccccc6n2c5c31)C(=O)NC4`, the Potency is 0.372 µM (active).

For `CCCc1nc2c(C)cc(-c3nc4ccccc4n3C)cc2n1Cc1ccc(-c2ccccc2C(=O)O)cc1`, the Potency was 23.5 µM (active).

For `OC(CN1CCC(Cc2ccc(F)cc2)CC1)c1ccc(Cl)cc1` (stereo not given), the “viability (% of control)” value is 96.9% (inactive).

On to `Cc1cccc(-c2nn(C(=S)Nc3ccccc3)cc2-c2ccnc3ccccc23)n1`, for which the “viability (% of control)” value was 95.2% (inactive).

`CCOc1ccn(-c2ccc(F)cc2)c(=O)c1C(=O)Nc1ccc(Oc2ccnc(N)c2Cl)c(F)c1`: the Potency was 11.8 µM (active).

Regarding `Cc1cc2c(C(C)C)c(O)c(O)c(C=O)c2c(O)c1-c1c(C)cc2c(C(C)C)c(O)c(O)c(C=O)c2c1O`, the Potency was 7.43 µM (active).

For the compound `Cc1ccc(-n2nc(C(C)(C)C)cc2NC(=O)Nc2ccc(OCCN3CCOCC3)c3ccccc23)cc1`, the Potency is 3.32 µM (active).

Take `NC(N)=NC(=O)c1nc(Cl)c(N)nc1N`: the Potency is 7.43 µM (active).

As to `NC[C@H](O)c1ccc(O)c(O)c1`, the “viability (% of control)” value was 101% (inactive).

Turning to `Cc1ccnc(NS(=O)(=O)c2ccc(NC(=O)Nc3ccc(S(=O)(=O)Nc4nccc(C)n4)cc3)cc2)n1`, the Potency was 4.18 µM (active).

As for `O=C(c1cc(Cc2n[nH]c(=O)c3ccccc23)ccc1F)N1CCN(C(=O)C2CC2)CC1`, the Potency is 13.2 µM (active).

`Clc1ccc(Nc2nnc(Cc3ccncc3)c3ccccc23)cc1`: the Potency is 2.09 µM (active).

On to `COc1cccc2cc(-c3nc(C4CCC(C(=O)O)CC4)n4ncnc(N)c34)[nH]c12` (stereo not given), for which the Potency is 0.418 µM (active).

In the case of `COc1c(Cl)cc2c([nH]c3cnccc32)c1NC(=O)c1cccnc1C`, the Potency was 0.166 µM (active).

`CC(=O)Oc1ccccc1C(=O)O`: the Potency was 4.69 µM (active).

Consider `CCC(=O)N[C@H]1CC[C@H](C(=O)N(C)c2ccc(-c3nc4ccccc4o3)cc2)C1`, for which the Potency is 8.33 µM (active).

For the compound `CCN(c1ccccc1)c1cc(NC)[n+](C)c(C)n1`, the “viability (% of control)” value was 106% (inactive).

Consider `Cc1csc(NC(=O)c2sc3nc4c(c(C(F)(F)F)c3c2N)CCC4)n1`, for which the “viability (% of control)” value is 82.9% (inactive).

`CS(=O)(=O)c1cccc(CNc2nc(Nc3ccc4c(c3)CCC(=O)N4)ncc2C(F)(F)F)c1`: the Potency is 8.33 µM (active).

On to `Cc1[nH]c(=O)c(C#N)cc1-c1ccc2nccn2c1`, for which the “viability (% of control)” value was 77.4% (inactive).

As to `c1ccc(-c2nn3c(c2-c2ccnc4cc(OCCN5CCOCC5)ccc24)CCC3)nc1`, the “viability (% of control)” value is 100% (inactive).

`CCOc1ccc(Cc2cc([C@@H]3O[C@H](CO)[C@@H](O)[C@H](O)[C@@H]3O)ccc2Cl)cc1`: the Potency was 3.32 µM (active).

In the case of `CN[C@@H](C)C(=O)N[C@H]1CCCC[C@H]2CC[C@@H](C(=O)N[C@@H](c3ccccc3)c3cn(CCCCc4ccc(CCCCn5cc([C@@H](NC(=O)[C@@H]6CC[C@@H]7CCCC[C@H](NC(=O)[C@H](C)NC)C(=O)N76)c6ccccc6)nn5)cc4)nn3)N2C1=O`, the Potency is 20.9 µM (active).

`CNC[C@H](O)c1cccc(O)c1`: the “viability (% of control)” value was 111% (inactive).

As to `Nc1nc2[nH]cc(CCc3ccc(C(=O)N[C@@H](CCC(=O)O)C(=O)O)cc3)c2c(=O)[nH]1`, the “viability (% of control)” value is 109% (inactive).

For the compound `CC[C@H](Nc1ncnc2nc[nH]c12)c1nc2cccc(F)c2c(=O)n1-c1ccccc1`, the Potency is 13.2 µM (active).

Consider `Nc1nc2ccc(OC(F)(F)F)cc2s1`, for which the “viability (% of control)” value is 102% (inactive).

`c1ccc([C@H]2CN3CCSC3=N2)cc1`: the Potency was 23.5 µM (active).

Take `NC(=O)c1ccc(-c2nc(-c3ccc4c(c3)OCO4)c(-c3ccccn3)[nH]2)cc1`: the “viability (% of control)” value is 90.5% (inactive).

Consider `O=C1CCCC2=C1C(c1[nH]ncc1Cl)N=C(Nc1nc3ccccc3o1)N2` (stereo not given), for which the Potency was 23.5 µM (active).

`CC1(C)CNc2cc(NC(=O)c3cccnc3NCc3ccncc3)ccc21`: the Potency is 0.372 µM (active).

On to `COc1ccc(-c2ccc3c(N4CCOCC4)nc(N4C[C@@H](C)O[C@@H](C)C4)nc3n2)cc1CO`, for which the Potency is 0.59 µM (active).

`CCCC(CCC)C(=O)O`: the Potency is 26.4 µM (active).

For the compound `Cn1cnc2c(F)c(Nc3ccc(Br)cc3Cl)c(C(=O)NOCCO)cc21`, the Potency is 0.418 µM (active).

`COc1ccc2c3n(c(=NC(=O)c4cccnc4)nc2c1OC)CCN3`: the Potency was 0.59 µM (active).

For `Cc1cc(C=c2sc3nc4ccccc4n3c2=O)c(C)n1-c1ccccc1`, the “viability (% of control)” value is 76.2% (inactive).

For `O=C(O)CCc1ccc(NCc2cccc(Oc3ccccc3)c2)cc1`, the “viability (% of control)” value is 95.7% (inactive).

`NC(=O)c1ccc(-c2nc(-c3ccc4c(c3)OCCO4)c(-c3ccccn3)[nH]2)cc1`: the Potency was 8.33 µM (active).

For the compound `OC(CCN1CCCCC1)(c1ccccc1)C1CC2C=CC1C2` (stereo not given), the “viability (% of control)” value was 115% (inactive).
